Reference: PubChem BioAssay (Tox21)
Inconclusive results are not listed. Activity calls are given as the source filed them. Calls come from the whole dose curve; as a rule, active = well fitted cell-killing curve with a large enough effect in the repeat runs (not every such curve was filed as active); inconclusive = weak or mixed curves, or effect the other way; inactive = no such curve, though single readings can be large or run the other way.
% is set by controls: 0 for no effect and ±100 for the full control effect.

Test: qHTS assay to identify small molecule antagonists of the estrogen related receptor signaling pathway with the pleiotropic PPARgamma coactivator (PGC) from Tox21 10K library - cell viability counter screen (AID 1224840); note: nearly all actives have a fitted effect of over 40% in size
Conditions: PGC/ERR reporter cells viability, CellTiter-Fluor, 17.5 h; series mostly up to 92.4 µM
From the text: National Center for Advancing Translational Sciences [NCATS]
NIH Chemical Genomics Center [NCGC]
U.S. Environmental Protection Agency [EPA]
National Institutes of Environmental Health Sciences [NIEHS]
National Toxicology Program [NTP]
U.S. Food and Drug Administration [FDA]
Estrogen related receptors (ERRs), the first orphan nuclear receptors discovered, play an important role in the control of cellular energy metabolism. ERRs are required for high-energy production in response to the environmental challenges. The pleiotropic PPARgamma coactivator (PGC) is a major partner of ERR and a key regulator in energy homeostasis. Together they have been implicated in the etiology of metabolic disorders such as Type 2 diabetes and metabolic syndrome. ERR-alpha was also identified as an adverse marker for breast cancer progression; ERR-alpha-positive tumors have a poor prognosis. To screen and to identify environmental compounds that perturb the ERR and PGC/ERR signaling pathways could provide valuable information for potential therapeutic or preventive measures in the treatment of metabolic disease. To differentiate true PGC/ERR antagonists or agonist from cytotoxic substances, the assay is multiplexed with cell viability assay.
Tox21 Assay Protocol Summary:
The PGC/ERR cells were dispensed at 2,000 cells/5 ul/well in 1536-well white plates using a Multidrop dispenser. After the assay plates were incubated at a 37 C/5% CO2 incubator for 6 hours, 23 nL of compounds dissolved in DMSO, positive and negative controls or DMSO only was transferred to the assay plate by a pin tool. The plates were incubated at 37 C for 17.5 hours. 1 ul/well of CellTiter-Fluor reagent was added into the assay plates using a Flying Reagent Dispenser. After 30-minute incubation at 37 C/5% CO2, the fluorescence intensity in the plates was measured using a ViewLux plate reader.
In the case of `CC(C)CCC(=O)CCC(C)C`, the outcome is reported as “inactive”.
In the case of `CO[Si](CCCCl)(OC)OC`, the outcome is reported as “inactive”.
For `Nc1cc(C(=O)O)ccc1Cl`, the outcome was “inactive”.
In the case of `O=C(Nc1cccc(C2=NCCN2)c1)Nc1cccc(C2=NCCN2)c1`, the viability change, negative = cytotoxic is reported as 0.87% [at 19 µM] (inactive).
With `CN(C1CCCCC1)S(=O)(=O)c1ccccc1N` the outcome was “inactive”.
For `CCN(CCC#N)c1ccccc1`, the outcome was “inactive”.
For `C=CCOc1c(Br)cc(C(C)(C)c2cc(Br)c(OCC=C)c(Br)c2)cc1Br`, the outcome was “inactive”.
In the case of `c1ccccc1`, the outcome is reported as “inactive”.
With `O=C(O)/C=C/c1ccccc1` the outcome was “inactive”.
With `CC(=O)OCCCc1ccccc1` the outcome was “inactive”.
For `C=CC(C)(O)CC/C=C(\C)CC` (stereo not given), the outcome was “inactive”.
In the case of `Cc1nc2ccccc2c(=O)o1`, the outcome is reported as “inactive”.
For `NC(=O)C1(N2CCCCC2)CCN(CCCC(=O)c2ccc(F)cc2)CC1`, the outcome was “inactive”.
For `Nc1ccc(C(=O)OCC(O)CO)cc1` (stereo not given), the outcome was “inactive”.
In the case of `CCCCCCCCCCC`, the outcome is reported as “inactive”.
For `FC(F)(F)c1ccc(Cl)cc1Cl`, the outcome was “inactive”.
With `CCCCCCCC[Si](OCC)(OCC)OCC` the outcome was “inactive”.
For `NS(=O)(=O)c1ccc(Cl)c(S(N)(=O)=O)c1`, the outcome was “inactive”.
In the case of `Cc1c(C(C)C)c(=O)n(-c2ccccc2)n1C`, the outcome is reported as “inactive”.
For `C/C=C(\C)C(=O)OCC/C=C\CC`, the outcome was “inactive”.
For `COC(=O)CCC(=O)O`, the outcome was “inactive”.
With `CCC(=O)OCCC(C)CCC=C(C)C` (stereo not given) the outcome was “inactive”.
With `CCCCCC(=O)OCC` the outcome was “inactive”.
For `CNCc1ccccc1`, the outcome was “inactive”.
In the case of `Cc1cc(C)cc([N+](=O)[O-])c1`, the outcome is reported as “inactive”.
In the case of `C=C(C)[C@@H]1CC[C@@H](C)C[C@@H]1O`, the outcome is reported as “inactive”.
In the case of `O=C(/C=C/c1ccccc1)NCCO`, the outcome is reported as “inactive”.
For `CCCCC(CC)CNC(=O)CC(C)OC(=O)CCC(=O)O` (stereo not given), the outcome was “inactive”.
For `CCCCCCCCCCCCCCCC(=O)NCCO`, the outcome was “inactive”.
In the case of `CCCCOC(=O)[C@@H](C)Oc1ccc(Oc2ccc(C(F)(F)F)cn2)cc1`, the outcome is reported as “inactive”.
For `CC(C)CCCCCCOC(=O)C1CCCCC1C(=O)OCCCCCCC(C)C` (stereo not given), the outcome was “inactive”.
For `O=c1[nH]c(=O)c2[nH]c(=O)[nH]c2[nH]1`, the viability change, negative = cytotoxic was -2.62% [at 8.39 µM] (inactive).
In the case of `CCOC(=O)OCC/C(SC(=O)OCC)=C(\C)N(C=O)Cc1cnc(C)nc1N`, the outcome is reported as “inactive”.
With `Nc1cc(S(=O)(=O)O)ccc1S(=O)(=O)O` the outcome was “inactive”.
In the case of `CC(C)C(=O)Nc1cccc(C(F)(F)F)c1`, the outcome is reported as “inactive”.
For `O=C(c1ccc2c(c1)C(=O)OC2=O)c1ccc2c(c1)C(=O)OC2=O`, the outcome was “inactive”.
With `C1=CCC(c2ccccc2)CC1` (stereo not given) the outcome was “inactive”.
In the case of `CCOC(=O)CC(CC(=O)OCC)(OC(C)=O)C(=O)OCC`, the outcome is reported as “inactive”.
With `COCC(=O)Nc1c(I)c(C(=O)NCC(O)CO)c(I)c(C(=O)N(C)CC(O)CO)c1I` (stereo not given) the outcome was “inactive”.
With `Cc1ccccc1OCC1CO1` (stereo not given) the outcome was “inactive”.
